{"source": "PubChem BioAssay AID1508600", "about": "(Functional Genomics Laboratory (NCATS/FGL), 2020)", "note": "Out of some 53,000 sequences screened, about 3,700 (7%) were called active. The full list was thinned out, with actives kept by preference. Values without a mark were called inactive.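 The calls were made as follows: active = gene knockdowns whose robust z-score for IL-1 alpha signal is at least 2 or at most -2, so actives lie on both sides; inactive = the rest.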", "data": [{"experiment": "Components of the Cytosolic LPS Sensing Pathway: Gene Identification via Genome-wide siRNA Screen;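 also: robust z of the log signal after scaling to non-targeting control siRNA wells of the plate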", "settings": "RAW264.7 macrophages, IL-1a HTRF, actives lie on both sides, screened at 100 nM (by protocol), cells primed 5 h with Pam3CSK4 first", "how_it_was_run": "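IL-1a HTRF of supernatants after 24 hour LipidA transfection of Pam3CSK4-primed (5 hours) RAW264.7 cells, 48h post-siRNA transfection (100 nM). Scores: percent of plate negative-control median, then log-based robust z-score.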", "values": [{"sequence": "GCGCGUCAUCUUCUGACUUTT against Mmgt2", "z-score": 1.45}, {"sequence": "CCAAAUCCCAGAGUUAUUUTT against Htr2c", "z-score": 0.361}, {"sequence": "GCCAGGUGGAACCAAGUAUTT against Zcchc17", "z-score": -1.67}, {"sequence": "CCUGGCUGUAAUCACCAUCTT against Olfr1160", "z-score": 0.953}, {"sequence": "GGACACCAUUGGCUCCUUATT against Tmub1", "z-score": 1.63}, {"sequence": "GGAUCCUCUUGAUCAAGCUTT against Vps53", "z-score": -0.891}, {"sequence": "GCGGCAAGUGGACUUUUCATT against Dlc1", "z-score": -1.09}, {"sequence": "GGUUCUAUAGGGCUCCGAATT against Tmem179b", "z-score": "4.23 (active)"}, {"sequence": "GCUUACCAAAAGGAUAUCCTT against Zfand2b", "z-score": -1.94}, {"sequence": "GGAAUUCCCAAGAGAAGGATT against Gk", "z-score": "-5.27 (active)"}, {"sequence": "CCAAGCUAGUCCUCAAGCUTT against Snapc2", "z-score": -1.16}, {"sequence": "GGCAAGAGAAUUCAGAUCUTT against Slc5a1", "z-score": "2.91 (active)"}, {"sequence": "GGGACAGUUUUCGGACUUCTT against S1pr4", "z-score": -0.362}, {"sequence": "GGAAAAAGCGGAAAUUCAGTT against Pgbd5", "z-score": -0.276}, {"sequence": "GGAUAAGAAGCGAUUUGAATT against Rcn2", "z-score": -0.294}, {"sequence": "GCUUCGAAGCAACAUCCGATT against Rims3", "z-score": -0.00729}, {"sequence": "GGAGAUAAAGUCUUAUCACTT against Misp", "z-score": "-2.05 (active)"}, {"sequence": "CCUGGUGCCUUUAUCUACCTT against Ctxn1", "z-score": 0.907}, {"sequence": "GGACAUAUUGGAUGGUGAUTT against Usp2", "z-score": -0.847}, {"sequence": "GCCCAGAAUGCUCACUAAATT against Sln", "z-score": 0.491}, {"sequence": "GCAAAAGCUAAUAAACUUGTT against Acox2", "z-score": 0.921}, {"sequence": "GGUCUGAUACCUCAUUCCATT against Il22ra2", "z-score": -1.21}, {"sequence": "CCGGCUUAUGCUCAACUUCTT against Bpifb1", "z-score": 0.29}, {"sequence": "GGCCAGAGCAUUUUCUUCATT against Pif1", "z-score": 0.72}, {"sequence": "ACACCUGCCUGCAUCUACUTT against Tcp10a", "z-score": 1.5}, {"sequence": "CCGCUACCUUAAGCACCUATT against Terf2ip", "z-score": 0.231}, {"sequence": "CCUGUUGUAUUGUUUAGCGTT against Ago2", "z-score": -0.402}, {"sequence": "GGCUCAAGGCUGAGUUUCATT against En2", "z-score": 0.704}, {"sequence": "GCUGAAUACAACGUGAGAUTT against Tdh", "z-score": "-4.05 (active)"}, {"sequence": "GGUCACCAAGCAACACAAUTT against Fen1", "z-score": "2.56 (active)"}, {"sequence": "GGAGUGACUCCUACAAAAUTT against Ms4a4b", "z-score": "-2.01 (active)"}, {"sequence": "GGACAAUUGGAAGAUUUGGTT against Ccdc88a", "z-score": -1.23}, {"sequence": "GCCAAUGAAAACCUUUUGCTT against Parp9", "z-score": -0.736}, {"sequence": "GGGACUUGUCCAUCCUUUUTT against Qrfprl", "z-score": -1.71}, {"sequence": "GGGCCAUGAUAGGACACACTT against Nme4", "z-score": "2.97 (active)"}, {"sequence": "GGAGAGCAUGUGACCAAAATT against Safb2", "z-score": 0.758}, {"sequence": "GGAUAGUCAUCAACAGAGCTT against Psma7", "z-score": "-2.42 (active)"}, {"sequence": "GCUUCUAGCCUGUAUUGCCTT against Rps8", "z-score": 0.31}, {"sequence": "GGUACAAGGUCAUCAUGAGTT against Olfr1341", "z-score": "-2.85 (active)"}, {"sequence": "GGCACUCCCUAAUGAACUCTT against Adck5", "z-score": 1.42}, {"sequence": "GCCAGUGGUAUCUGGAAGUTT against Brca2", "z-score": 0.0865}, {"sequence": "GGCUGGCAAACUCAAAAAATT against Zfp385c", "z-score": -0.813}, {"sequence": "GGAGUUACGGGAUUCCGUUTT against Kras", "z-score": 1.7}, {"sequence": "GGUGUUGAGAAGAAAAAUATT against Spz1", "z-score": 1.68}, {"sequence": "GCUAAUUGUUCACUAAAGGTT against 1700029H14Rik", "z-score": 0.655}, {"sequence": "GGGAUAAGUACUCUGCUAATT against Sorcs3", "z-score": -0.146}, {"sequence": "GGAAGUGAGAUGUCACUGATT against Ssc5d", "z-score": 0.841}, {"sequence": "CCUAACCACUACCUUAUACTT against H2-DMa", "z-score": "2.43 (active)"}, {"sequence": "GAUCUUCCUGACAGUGGUGTT against Psors1c2", "z-score": -0.15}, {"sequence": "GCAGAAUUGAAGCUGGAAUTT against Stag1", "z-score": "2.49 (active)"}, {"sequence": "GGAUUUUACAGUUUUUGGATT against Pccb", "z-score": 1.01}, {"sequence": "GGUUCUCUGAUACCCACUCTT against Mgat4e", "z-score": 0.44}, {"sequence": "GGCAUCUCUUUGCUUGAAUTT against Lalba", "z-score": -0.86}, {"sequence": "GGCAUUGGCAUUUUUAUAGTT against 9530056K15Rik", "z-score": -0.879}, {"sequence": "GGCUGGACACUGAGAAAAATT against Adcy4", "z-score": 1.63}, {"sequence": "GGAAUUGGUUCAGAAAUAUTT against Rtn4", "z-score": "3.09 (active)"}, {"sequence": "UCUCCUUCCUAACUUCAACTT against Tmem252", "z-score": 0.747}, {"sequence": "GGAAAAGACUAACGAGCGGTT against Med11", "z-score": -0.703}, {"sequence": "CGUGAACAGCUUUAAGGUGTT against Usp27x", "z-score": 1.34}, {"sequence": "GGCCCAUGAUCCAUUUUGGTT against Prnp", "z-score": "-2.07 (active)"}, {"sequence": "GGUCUCAAGUUUUACAUUCTT against Prss35", "z-score": "2.2 (active)"}, {"sequence": "GGAGUUGCCUCUGAAGACCTT against Ccm2l", "z-score": 0.797}, {"sequence": "GGAGAGAGACACAAGCUUGTT against Map7d1", "z-score": 1.07}, {"sequence": "GCAAGCUAAUGAGCUACAATT against Samd9l", "z-score": -0.107}, {"sequence": "GGACAAAAACAAAUGUGAGTT against 4933417A18Rik", "z-score": "-2.43 (active)"}, {"sequence": "GGAGCCAGUGACAAUAAAUTT against Mtag2", "z-score": -1.1}, {"sequence": "GGGAAAAAUAUCAGUUAUGTT against Khdrbs1", "z-score": 0.465}, {"sequence": "GCAAGAUACUGACCACUAGTT against Krt25", "z-score": 0.14}, {"sequence": "GGUUAAAAUGCCAUAACAATT against Ksr1", "z-score": -1.26}, {"sequence": "GGACAUCGGCUACAACACCTT against Fzd10", "z-score": "-2.08 (active)"}, {"sequence": "GGACGAGCUGUAUUUGAAUTT against Gsk3a", "z-score": -0.663}, {"sequence": "GGAGCGAUCUGAAAAUUUGTT against Rasip1", "z-score": -0.365}, {"sequence": "AUCUGUUCCGGAGGAAUUUTT against 1700029I15Rik", "z-score": "3.85 (active)"}, {"sequence": "GCAUCCAUCAAAUCAAAAUTT against Met", "z-score": "3.03 (active)"}, {"sequence": "GGUUGACCCACUGAAAAUUTT against Marveld1", "z-score": -0.112}, {"sequence": "GGGUUCUUUCACUGAACGATT against Pskh1", "z-score": 0.9}, {"sequence": "CGAGAUGUUUAUUCAACAUTT against Tcf23", "z-score": -0.431}, {"sequence": "GGUAAAGGGUUCUUGGACATT against Eps15l1", "z-score": -0.156}, {"sequence": "GGAGGCAUGAUAAGCUUCGTT against Pmm1", "z-score": -0.425}, {"sequence": "GGCUCAUUUGCUGAGUGUGTT against Fscn2", "z-score": 1.68}, {"sequence": "GGAAGAUCUCUUGUCUGCUTT against Mtcp1", "z-score": -0.269}, {"sequence": "GGUCAACCUUGAACUAAUATT against Dhx57", "z-score": 0.452}, {"sequence": "GCUACAGGGAAGUAUUGAATT against Apc", "z-score": "2.05 (active)"}, {"sequence": "CCAUGGCACAGACAGCUAUTT against Celf1", "z-score": "-2.02 (active)"}, {"sequence": "GGCUCUAUCUUAAAAUAACTT against 4930542C12Rik", "z-score": 0.125}, {"sequence": "GGUUGUGAGUGAGAACACUTT against Prss35", "z-score": 0.738}, {"sequence": "GGUCGUGAUAAACAUAUCATT against Cep85", "z-score": -1.1}, {"sequence": "CGCGUGAUUGAUGUUUUACTT against Atxn10", "z-score": 0.793}, {"sequence": "GCAACGAGUGUGUUUUCUGTT against Spink10", "z-score": "2.25 (active)"}, {"sequence": "GGCUUCUUCAGAUCCUAAATT against Olfr554", "z-score": -0.615}, {"sequence": "GGAACAAGAAGAAGAAAAATT against Slco3a1", "z-score": -1.03}, {"sequence": "GCCGUACUUCGUCAAGCUATT against Ung", "z-score": 0.395}, {"sequence": "CCCAGGUGAUUCUGAUAUUTT against Rpl30", "z-score": 0.534}, {"sequence": "GGGACAGAUACAGUUCAUGTT against Zan", "z-score": -0.114}, {"sequence": "GUUAUCAGGAAGGAAAGCCTT against Sdhaf4", "z-score": 0.248}, {"sequence": "GGGCCUUCAAAAAACUGCCTT against Eva1b", "z-score": 1.75}, {"sequence": "CCCUUACAUCCAUCAACUATT against Dcbld2", "z-score": -1.04}, {"sequence": "GCUGAAAGUAUUCAUGUAATT against Sec13", "z-score": -1.6}, {"sequence": "CCCUAGUGCAGUGAUAACUTT against 1700016D06Rik", "z-score": 0.938}, {"sequence": "GGACAAUGCUAAUGAGACCTT against Gcsam", "z-score": -0.176}, {"sequence": "GGCUUUACGUGACAAAGAUTT against 4933430I17Rik", "z-score": 0.266}, {"sequence": "GCAUCGUGCAGAAUUUUGCTT against Ephb1", "z-score": -1.04}, {"sequence": "GCCUAUUGUAAAUACAGGUTT against Bdnf", "z-score": 0.6}, {"sequence": "GUCAAGAAUAUUAUGACCCTT against Vamp8", "z-score": 0.516}, {"sequence": "GGAUGACAUUUCAGUGUGGTT against Matn4", "z-score": 0.561}, {"sequence": "GGAUAUCACUUGCUAUUCCTT against Abraxas2", "z-score": -0.406}, {"sequence": "GGAGCUCGCCAAAAGGAAGTT against Cep19", "z-score": 1.97}, {"sequence": "CCGCACAUGCUCUCAAAUATT against Polr3d", "z-score": -1.25}]}]}
